Screening results (PubChem)
GLP1R cytotox = cytotoxic in the GLP-1 receptor inverse agonist counter-screen | HEK293 cAMP-luciferase reporter cells, luminescence, 24 h | AID 624418 | 410,000 compounds, 0.13% hits | Potency, µM (series often up to 38.3 µM), actives largely listed as inhibitors;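 further: loss of luciferase light is scored as toxicity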
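To flag toxic compounds, the library was rerun on cells for 24 hr at 37 deg C and 5% CO2. Viability-linked luminescence was captured 12 min after adding luciferase detection reagent.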
ClpP mod = qHTS Assay for Activators of ClpP; ATP-dependent Clp protease proteolytic subunit (Bacillus subtilis (strain 168)), P80244; purified B. subtilis ClpP, FRET peptide cleavage, 20 min; Potency, µM (titrated, usually from 57.5 µM); 340,000 compounds, 1.9% hits; active means well fitted falling curve with a large enough effect; inconclusive means small, poorly fitted or top-dose-only effect; inactive means no such curve, though single readings can be large or run the other way; further: the source files actives as falling curves though it sought activators and does not explain the sign; nearly all actives have a fitted effect of over 65% in size
Target sequence (P80244 whole entry, looked up): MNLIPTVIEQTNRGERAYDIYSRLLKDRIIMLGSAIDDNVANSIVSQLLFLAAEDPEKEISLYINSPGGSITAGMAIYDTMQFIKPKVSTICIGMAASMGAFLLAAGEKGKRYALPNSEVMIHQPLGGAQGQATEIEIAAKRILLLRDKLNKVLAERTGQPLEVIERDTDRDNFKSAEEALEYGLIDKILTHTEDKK
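Purified B. subtilis ClpP, 10 microg/mL final in Tris/HCl pH8 with KCl, BSA, glycerol and Tween-20, cleaved an Abz/nitrotyrosine-quenched decapeptide. Fluorescence (ex 320, em 430) was read at 0 and 20 min at room temperature. Delta was normalized to 5.8 microM ADEP and DMSO/no-enzyme controls.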
GLP-1R agonist = activates the human GLP-1 receptor | P43220 | HEK293 GLP-1R CRE-luciferase, luminescence, 4-6 h; cells express a hypersensitive GLP-1R form | Potency, µM (doses to about 45.6 µM), actives largely listed as activators | 380,000 compounds, 0.007% hits | AID 624172
p53 reactivator = mutant p53 re-activation in reporter cells; H1299 p53-A138V BP100-luciferase reporter, luminescence, 24 h; Potency, µM (titrated, usually from 92.2 µM), most hits filed as activators; 320,000 compounds, 0.063% hits; further: nearly all actives have a fitted effect of over 45% in size
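p53-null H1299 cells stably carrying temperature-sensitive p53-A138V and a BP100-luciferase reporter were pinned with compounds (4-point, 1:5 series) and held 24 hrs at 37 deg C. Luminescence was read 10 min after detection reagent.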
GLP-1R inv ag = GLP-1 receptor (human) inverse agonism; P43220; HEK293 GLP-1R CRE-luciferase, luminescence, 24 h; GLP-1R form is constitutively active; Potency, µM (titrated, usually from 38.3 µM), actives largely listed as inhibitors; 410,000 compounds, 1.6% hits; AID 624417; further: nearly all actives have a fitted effect of over 55% in size
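Inverse agonists were sought by their lowering of basal cAMP reporter luciferase output in HEK293 cells stably carrying constitutively active human GLP-1R, after 24 h compound treatment.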
LDHA block = blocks human lactate dehydrogenase A. P00338. activity change, % (values are at about 110 or 230 µM). 480,000 compounds, 0.15% hits. purified LDHA, NADH/diaphorase-resazurin fluorescence; stronger effect = lower value. AID 1347041; in the data active means activity change below about -30%; inconclusive means mostly about -25% to -30%
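Remaining NADH was detected by diaphorase (0.133 mg/mL) converting 37 µM resazurin to fluorescent resorufin, read at 0 and 20 minutes. The preceding 5-minute room-temperature reaction used 2 nM LDHA, 0.2 mM sodium pyruvate and 0.06 mM NADH at pH 7.4.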
Numbers stand for hits; 0 = inactive; ? = inconclusive; - = not tested or not shown; ! = not active in a repeat; [ ] = another dose, or the depositor's remark. Hits are enriched below; roughly 2.9% of the tested compounds scored in any of these assays. Unless noted, the call rests on the fitted dose curve; in most records, active means well fitted curve in the direction sought with a large enough effect; inconclusive means small, poorly fitted or top-dose-only effect, or another doubt; inactive means no such curve, though single readings can be large; an effect the other way counts as inactive or inconclusive.

SMILES	GLP1R cytotox	ClpP mod	GLP-1R agonist	p53 reactivator	GLP-1R inv ag	LDHA block
CCCC1=Nc2cc(C(=O)NC3CCCC3)ccc2Sc2ccc(C)cc21	0	0	-	-	?	0
CCc1c(C(=O)N/N=C/c2ccco2)nnn1-c1nonc1N	0	-	0	0	0	0
CC1CC(C)CN(C(=O)/C=C/c2ccc([N+](=O)[O-])s2)C1 (centres undefined)	0	0	0	0	0	0
N#Cc1nc(-c2cccs2)oc1N1CCN(Cc2ccccc2)CC1	0	25µM	0	?	0	0
Cc1ccccc1N(C(=O)CNC(=O)c1ccco1)C(C(=O)NC1CCCCC1)c1ccncc1 (centres undefined)	0	-	0	0	0	0
CN(C)CCCn1c(SCC(=O)Nc2nc(-c3cccc(Br)c3)cs2)nc2ccccc2c1=O	?	-	0	0	11.2µM	0
CC(C)CC1NC(=O)C(CCCN)NC(=O)C(C(C)C)NC(=O)C2CCCN2C(=O)C(Cc2ccccc2)NC(=O)C(CC(C)C)NC(=O)C(CCCN)NC(=O)C(C(C)C)NC(=O)C2CCCN2C(=O)C(Cc2ccccc2)NC1=O (centres undefined)	-	-	0	-	-	-
CN(Cc1cccc2ccccc12)C(=O)c1cc(COc2c(F)cccc2F)on1	0	-	0	0	10µM	0
Cc1cccc(Nc2nc(NCCCN3CCOCC3)nc(N)c2[N+](=O)[O-])c1	0[1.53 µM]	20µM	0	0	0	0
Cc1cccc(C)c1OCc1nc2ccccc2c(=O)n1/N=C/c1c[nH]c2ccccc12	0	0	0	0	2.8µM	0
CC(C)(c1ccccc1)c1ccc(OCCCN2CCNCC2)cc1	?	-	0	0	1.1µM	?
Cc1cccc(NC(NC(=O)Cc2ccccc2)C(Cl)(Cl)Cl)c1 (centres undefined)	0	0	0	0	?	0
Cn1c(=O)c2c(nc(NCC3CCCO3)n2Cc2ccccc2)n(C)c1=O (centres undefined)	0	28µM	0	0	0	0
CCn1ncc(Br)c1C(=O)Nc1cccc(F)c1	0	0	0	0	0	0
Cc1cc(Cl)ccc1Oc1ncnc2oc(-c3ccccc3)cc12	0	25.1µM	0	0	0	0
CC(Nc1cc(N2CCNCC2)ccc1[N+](=O)[O-])c1ccccc1 (centres undefined)	0	28µM	0	0	?	0
CN(CC(=O)Nc1ccc(F)c(F)c1)S(=O)(=O)c1cccc2nsnc12	0	0	0	0	0	0
COc1ccc(CN2CSC(=S)N(Cc3ccccc3)C2)cc1	?	0	0	0	10µM	0
Cc1nnc(NC(=O)CSc2nnc(-c3ccc(S(=O)(=O)N4CCCC4)cc3)n2C)s1	0	0	0	0	0	0
CCCN(CC1CC1)C(=O)CSc1nnc(-c2cc(-c3cccs3)nc3ccccc23)o1	0	25µM	0	0	?	0
CCNC(=S)NNc1nc(N2CCOCC2)nc(N2CCOCC2)n1	0	-	0	0	0	0
Cc1ccc(NC(=O)CC2Nc3ccccc3NC2=O)cc1Cl (centres undefined)	0	0	0	0	10µM	0
CCCCNC(=S)Nc1ccc([N+](=O)[O-])cc1	?	0	0	?	?	0
CCOCCCNC(=S)N1CCC(C(=O)c2ccc(C)cc2)CC1	0	32µM	0	-	?	0
Cc1ccc(CNC(=O)c2cc3c(s2)-c2ccccc2SC3)cc1	0	0	-	-	?	0
SMILES	GLP1R cytotox	ClpP mod	GLP-1R agonist	p53 reactivator	GLP-1R inv ag	LDHA block
CC1CCc2sc(C(=O)OCC(=O)NCc3ccccc3)cc2C1 (centres undefined)	?	0	0	0	0	0
O=C(CNC(=O)Cc1ccccc1)NCC(=O)OCC(=O)c1cccc2ccccc12	0	0	0	0	0	-41!
CCOC(=O)c1sc(NC(=S)NC(=O)CC(C)C)cc1C	?	0	0	?	10µM	0
O=C(Nc1n[nH]c(=S)s1)c1ccco1	0	0	0	0	0	0
CCCOc1ccc(-c2nc(C#N)c(N3CCN(C)CC3)o2)cc1	0	32µM	0	0	?	0
Cc1nc(N)[nH]c(=O)c1CCCNc1ccc(CCCCC2(CCl)OCCO2)cc1	0	-	0	-	?	0
CCc1cccc(NC(c2nnc(-c3ccccc3)o2)c2ccc(F)cc2Cl)c1 (centres undefined)	0	0	-	-	6.3µM	0
Cc1cc2n(n1)SC(Nc1ccc(F)cc1)N2 (centres undefined)	?	0	0	0	0	0
